The labels stand for the following.
B1: CACGUCA (DNA:RNA)
RNA: GGGAGACCGGAAUUCAGAUUGUCCCACGUCAUUAAAUCCCGUCGUAGCCACCA
DNA 1: CAATCTGAATTCCGGTCTCCC
DNA 2: TGGTGGCTACGACGGGATT
B2: CCUUCGA (DNA:RNA)
RNA: B1 RNA with A26C, C27U, G28U, U29C, C30G
DNA 1: CAATCTGAATTCCGGTCTCCC
DNA 2: TGGTGGCTACGACGGGATT
B3: GUGCUCC (DNA:RNA)
RNA: B1 RNA with C25G, A26U, C27G, G28C, A31C
DNA 1: CAATCTGAATTCCGGTCTCCC
DNA 2: TGGTGGCTACGACGGGATT
B4: UGGGGUG (DNA:RNA)
RNA: B1 RNA with C25U, A26G, C27G, U29G, C30U, A31G
DNA 1: CAATCTGAATTCCGGTCTCCC
DNA 2: TGGTGGCTACGACGGGATT
B5: UGUGGUG (DNA:RNA)
RNA: B1 RNA with C25U, A26G, C27U, U29G, C30U, A31G
DNA 1: CAATCTGAATTCCGGTCTCCC
DNA 2: TGGTGGCTACGACGGGATT
B6: UGUUGGG (DNA:RNA)
RNA: GGGAGACCGGAAUUCAGAUUGUCCUGUUGGGUUAAAUCCCGUCGUAGCCACCA
DNA 1: CAATCTGAATTCCGGTCTCCC
DNA 2: TGGTGGCTACGACGGGATT
B7: UGGGUUG (DNA:RNA)
RNA: B6 RNA with U27G, U28G, G29U, G30U
DNA 1: CAATCTGAATTCCGGTCTCCC
DNA 2: TGGTGGCTACGACGGGATT
B8: CUGGGUG (DNA:RNA)
RNA: B1 RNA with A26U, C27G, U29G, C30U, A31G
DNA 1: CAATCTGAATTCCGGTCTCCC
DNA 2: TGGTGGCTACGACGGGATT
B9: UGGGGGG (DNA:RNA)
RNA: B6 RNA with U27G, U28G
DNA 1: CAATCTGAATTCCGGTCTCCC
DNA 2: TGGTGGCTACGACGGGATT
B10: CCUGGUG (DNA:RNA)
RNA: B6 RNA with U25C, G26C, U28G, G30U
DNA 1: CAATCTGAATTCCGGTCTCCC
DNA 2: TGGTGGCTACGACGGGATT
B11: UGGGUCG (DNA:RNA)
RNA: B1 RNA with C25U, A26G, C27G, A31G
DNA 1: CAATCTGAATTCCGGTCTCCC
DNA 2: TGGTGGCTACGACGGGATT
B12: UGGGUCC (DNA:RNA)
RNA: B1 RNA with C25U, A26G, C27G, A31C
DNA 1: CAATCTGAATTCCGGTCTCCC
DNA 2: TGGTGGCTACGACGGGATT
B13: UGGUGUG (DNA:RNA)
RNA: B6 RNA with U27G, G30U
DNA 1: CAATCTGAATTCCGGTCTCCC
DNA 2: TGGTGGCTACGACGGGATT
B14: UGGUCCG (DNA:RNA)
RNA: B6 RNA with U27G, G29C, G30C
DNA 1: CAATCTGAATTCCGGTCTCCC
DNA 2: TGGTGGCTACGACGGGATT
B15: UGGGUGU (DNA:RNA)
RNA: B6 RNA with U27G, U28G, G29U, G31U
DNA 1: CAATCTGAATTCCGGTCTCCC
DNA 2: TGGTGGCTACGACGGGATT
B16: GGUUCAA (DNA:RNA)
RNA: B6 RNA with U25G, G29C, G30A, G31A
DNA 1: CAATCTGAATTCCGGTCTCCC
DNA 2: TGGTGGCTACGACGGGATT
B17: CCGCUAC (DNA:RNA)
RNA: B1 RNA with A26C, C27G, G28C, C30A, A31C
DNA 1: CAATCTGAATTCCGGTCTCCC
DNA 2: TGGTGGCTACGACGGGATT
B18: UGUACUC (DNA:RNA)
RNA: B6 RNA with U28A, G29C, G30U, G31C
DNA 1: CAATCTGAATTCCGGTCTCCC
DNA 2: TGGTGGCTACGACGGGATT
B19: ACGAAGA (DNA:RNA)
RNA: B1 RNA with C25A, A26C, C27G, G28A, U29A, C30G
DNA 1: CAATCTGAATTCCGGTCTCCC
DNA 2: TGGTGGCTACGACGGGATT
B20: UUCGCAG (DNA:RNA)
RNA: B1 RNA with C25U, A26U, U29C, C30A, A31G
DNA 1: CAATCTGAATTCCGGTCTCCC
DNA 2: TGGTGGCTACGACGGGATT

Where a chain is given by its changes, count along the chain named. In all, about 16,000 sequences were measured (“ka relative to ugcaugu”: median about 0.096, highest 2% from about 0.35 on). The full list was thinned out, with the highest values kept by preference.

The test has as its target T1, RBFOX1 RRM RbFoxmut (Fox-RRM*) (Homo sapiens, UniProt Q9NWB1 109-208, R118D;E147R;N151S;E152T).
T1 sequence: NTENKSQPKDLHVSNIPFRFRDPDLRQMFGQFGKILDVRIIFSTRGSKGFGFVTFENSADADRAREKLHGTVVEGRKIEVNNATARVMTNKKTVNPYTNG
The experiment in a line: EMSA; HiTS-Eq, 1 nM pool, 10 min; buffer printed only for the single-RNA assays: 10 mM Tris pH 7.5, 150 mM NaCl, 3.4 mM EDTA, 0.001% NP-40, 30 C. As to conditions: tags: His6 N-terminal (pET28a); label: 5' 32P. Put shortly:
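These values rest on relative association constants, computed from read-count changes of each RNA species versus the control reaction and normalised to the cognate motif. Reads came from free RNA recovered by 8% native PAGE after purified RbFox RRM (wild type or mutant) at increasing concentrations was equilibrated for 10 min in 50 µL with 1 nM of a 5′-radiolabelled pool with 7 randomized nucleotides and DNA-annealed flanks.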
As to B1, the binding signal is 0.124 KA relative to UGCAUGU.

Consider B2, for which the binding signal was 0.0928 KA relative to UGCAUGU.

Consider B3, for which the binding signal is 0.0573 KA relative to UGCAUGU.

For the molecule B4, the binding signal is 0.38 KA relative to UGCAUGU.

B5: the binding signal was 0.273 KA relative to UGCAUGU.

B6: the binding signal was 0.0997 KA relative to UGCAUGU.

On to B7, for which the binding signal is 0.947 KA relative to UGCAUGU.

Regarding B8, the binding signal was 0.347 KA relative to UGCAUGU.

Take B9: the binding signal was 0.0903 KA relative to UGCAUGU.

For B10, the binding signal was 0.109 KA relative to UGCAUGU.

Regarding B11, the binding signal is 0.375 KA relative to UGCAUGU.

B12: the binding signal was 0.149 KA relative to UGCAUGU.

B13: the binding signal is 0.498 KA relative to UGCAUGU.

Take B14: the binding signal is 0.265 KA relative to UGCAUGU.

In the case of B15, the binding signal is 0.305 KA relative to UGCAUGU.

For the molecule B16, the binding signal was 0.0825 KA relative to UGCAUGU.

With B17, the binding signal was 0.129 KA relative to UGCAUGU.

Take B18: the binding signal is 0.0695 KA relative to UGCAUGU.

On to B19, for which the binding signal is 0.105 KA relative to UGCAUGU.

For the molecule B20, the binding signal was 0.0914 KA relative to UGCAUGU.
